Among the data in PubChem BioAssay (EPA / NIEHS) are outcome and AC50 values, retold here.

What all share (details): mRNA level, 48 h; actives raise or lower the signal
Read-out in assay [1]: DNA damage-inducible transcript 3 (DDIT3), DDIT3 (gene 1649)
As to the kind of experiment: LTEA_HepaRG_DDIT3: Life Technologies and Expression Analysis (LTEA) Assay for DNA damage-inducible transcript 3 (DDIT3) using HepaRG (AID 2283488). The method in brief: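 qRT-PCR readout (Fluidigm TaqMan), housekeeping-normalized to ACTB, GAPDH, POLR2A. HepaRG cells, 48 h exposure, 8-point half-log series from 100 uM in 0.5% DMSO, duplicates. Gain or loss of signal fitted against DMSO baseline.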

Read-out in assay [2]: Pro-epidermal growth factor (Homo sapiens) (UniProt P01133)
As to the kind of experiment: LTEA_HepaRG_EGF: Life Technologies and Expression Analysis (LTEA) Assay for Epidermal growth factor (EGF) using HepaRG (AID 2283489). The method, boiled down: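 HepaRG cells (~100,000/well, 48 h pre-culture) exposed in duplicate for 48 h in serum-free induction medium to 8 half-log concentrations up to 100 uM in 0.5% DMSO. EGF mRNA by qRT-PCR, normalized to ACTB/GAPDH/POLR2A; bidirectional fit versus DMSO.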

Read-out in assay [3]: Early growth response protein 1 (EGR1) transcription factor, EGR1 (gene 1958)
As to the kind of experiment: LTEA_HepaRG_EGR1: Life Technologies and Expression Analysis (LTEA) Assay for Early growth response protein 1 (EGR1) transcription factor using HepaRG (AID 2283490). The method, boiled down: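 EGR1 transcript levels quantified by qRT-PCR (Fluidigm arrays) against three housekeeping genes after 48 h chemical exposure of HepaRG cells. Eight-point half-log series topping at 100 uM, 0.5% DMSO vehicle, analyzed for gain or loss.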

Read-out in assay [4]: Ezrin (EZR), EZR (gene 7430)
As to the kind of experiment: LTEA_HepaRG_EZR: Life Technologies and Expression Analysis (LTEA) Assay for Ezrin (EZR) using HepaRG (AID 2283491). The method, boiled down:
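Gain or loss of EZR mRNA is scored relative to 0.5% DMSO in human HepaRG cultures treated 48 h with test chemicals in duplicate, eight half-log concentrations from 100 uM.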

Read-out in assay [5]: Cytochrome P450 3A7 (Homo sapiens) (UniProt P24462)
Kind of assay: LTEA_HepaRG_CYP3A7: Life Technologies and Expression Analysis (LTEA) Assay for CYP3A7 using HepaRG (AID 2283492). The method, boiled down:
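Differentiated HepaRG cells in serum-free induction medium exposed 48 h in duplicate to 8-point half-log series from 100 uM top in 0.5% DMSO. CYP3A7 mRNA by qRT-PCR, normalized to ACTB/GAPDH/POLR2A, bidirectional fit versus DMSO.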

Read-out in another assay: CYP3A5 (gene 1577)
As to the kind of experiment: LTEA_HepaRG_CYP3A5: Life Technologies and Expression Analysis (LTEA) Assay for CYP3A5 using HepaRG (AID 2283493). The method in brief:
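qRT-PCR read-out: CYP3A5 transcript in HepaRG lysates, housekeeping-normalized (ACTB/GAPDH/POLR2A), fitted bidirectionally against 0.5% DMSO baseline. Exposure 48 h, eight half-log concentrations up to 100 uM, duplicates.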

Read-out in assay [6]: Fatty Acid-Binding Protein 1 (FABP1), FABP1 (gene 2168)
Kind of assay: LTEA_HepaRG_FABP1: Life Technologies and Expression Analysis (LTEA) Assay for Fatty Acid-Binding Protein 1 (FABP1) using HepaRG (AID 2283494). The method in brief:
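FABP1 expression by TaqMan qRT-PCR, normalised to three housekeeping genes, in HepaRG cells after 48 h chemical treatment. Eight-point half-log series topping at 100 uM in 0.5% DMSO, duplicates; gain or loss fitted relative to vehicle.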

Read-out in assay [7]: Cytochrome P450 4A22 (Homo sapiens) (UniProt Q5TCH4)
As to the kind of experiment: LTEA_HepaRG_CYP4A22: Life Technologies and Expression Analysis (LTEA) Assay for Cytochrome P450 4A22 (CYP4A22) using HepaRG (AID 2283495). The method, boiled down: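 Differentiated HepaRG cells in serum-free induction medium exposed 48 h in duplicate to eight half-log concentrations up to 100 uM in 0.5% DMSO. CYP4A22 mRNA quantified by TaqMan qRT-PCR, normalized to ACTB, GAPDH and POLR2A; bidirectional fit versus DMSO.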

Read-out in assay [8]: Cytochrome P450 7A1 (Homo sapiens) (UniProt P22680)
As to the kind of experiment: LTEA_HepaRG_CYP7A1: Life Technologies and Expression Analysis (LTEA) Assay for Cytochrome P450 7A1 (CYP7A1) using HepaRG (AID 2283496). The method, boiled down: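 Using 0.5% DMSO as vehicle and baseline, chemicals were tested in duplicate over an 8-point range from 100 uM on HepaRG cells for 48 h; qRT-PCR signals were normalised to ACTB, GAPDH and POLR2A.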

Read-out in assay [9]: Glutathione S-Transferase (GSTA2), GSTA2 (gene 2939)
As to the kind of experiment: LTEA_HepaRG_GSTA2: Life Technologies and Expression Analysis (LTEA) Assay for Glutathione S-Transferase (GSTA2) using HepaRG (AID 2283497). The method, boiled down: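 GSTA2 transcript levels came from Fluidigm TaqMan qRT-PCR normalized to three housekeeping genes, fitted in both directions against DMSO. HepaRG cultures received chemicals for 48 h in serum-free induction medium (0.5% DMSO), 8 half-log concentrations up to 100 uM, duplicate.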

Read-out in assay [10]: Glutamate-cysteine ligase catalytic (GCLC), GCLC (gene 2729)
Kind of assay: LTEA_HepaRG_GCLC: Life Technologies and Expression Analysis (LTEA) Assay for Glutamate-cysteine ligase catalytic (GCLC) using HepaRG (AID 2283498). The method, boiled down:
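Expression by TaqMan qRT-PCR, normalized to three housekeeping genes (ACTB, GAPDH, POLR2A), with up- or down-regulation fitted against DMSO. HepaRG cells dosed in duplicate for 48 h with 8 half-log concentrations up to 100 uM, vehicle 0.5% DMSO.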

Read-out in assay [11]: growth arrest and DNA damage 45 (GADD45G), GADD45G (gene 10912)
Kind of assay: LTEA_HepaRG_GADD45G: Life Technologies and Expression Analysis (LTEA) Assay for growth arrest and DNA damage 45 (GADD45G) using HepaRG (AID 2283499). The method in brief: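 Differentiated human HepaRG cells, 48 h post-plating, exposed 48 h in serum-free induction medium to 8 half-log concentrations (top 100 uM, 0.5% DMSO) in duplicate. GADD45G mRNA measured by Fluidigm TaqMan qRT-PCR, normalized to ACTB, GAPDH, POLR2A; bidirectional fit versus DMSO.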

Read-out in assay [12]: Glutamate-cysteine ligase regulatory (GCLM), GCLM (gene 2730)
Kind of assay: LTEA_HepaRG_GCLM: Life Technologies and Expression Analysis (LTEA) Assay for Glutamate-cysteine ligase regulatory (GCLM) using HepaRG (AID 2283500). The method in brief: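 HepaRG, 48 h dosing, 100 uM top, half-log x8, 0.5% DMSO vehicle. Readout: GCLM mRNA by TaqMan qRT-PCR, housekeeping-normalized (ACTB/GAPDH/POLR2A). Curves fit bidirectionally vs DMSO baseline.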

Read-out in assay [13]: Glutathione S-transferase M3 (GSTM3), GSTM3 (gene 2947)
As to the kind of experiment: LTEA_HepaRG_GSTM3: Life Technologies and Expression Analysis (LTEA) Assay for Glutathione S-transferase M3 (GSTM3) using HepaRG (AID 2283501). The method in brief:
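Differentiated human HepaRG cells were exposed in duplicate for 48 h in serum-free induction medium, 8 points from 100 uM top in half-log steps, 0.5% DMSO. GSTM3 mRNA was measured by TaqMan qRT-PCR, normalized to ACTB, GAPDH and POLR2A; bidirectional fit versus DMSO.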

Read-out in assay [14]: Hypoxia-inducible factor 1-alpha (Homo sapiens) (UniProt Q16665)
Kind of assay: LTEA_HepaRG_HIF1A: Life Technologies and Expression Analysis (LTEA) Assay for Hypoxia-inducible factor 1 (HIF1A) Trancription factor using HepaRG (AID 2283503). The method, boiled down: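 Gain- or loss-of-signal HIF1A mRNA changes are fitted against a DMSO baseline. HepaRG cultures receive eight concentrations, highest 100 uM, for 48 h in serum-free induction medium with 0.5% DMSO.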

Read-out in assay [15]: 3-Hydroxy-3-Methylglutaryl-CoA Synthase 2 (HMGCS2), HMGCS2 (gene 3158)
As to the kind of experiment: LTEA_HepaRG_HMGCS2: Life Technologies and Expression Analysis (LTEA) Assay for 3-Hydroxy-3-Methylglutaryl-CoA Synthase 2 (HMGCS2) using HepaRG (AID 2283504). The method in brief: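 Human HepaRG cells in serum-free induction medium were exposed in duplicate for 48 h to 8-point half-log series from 100 uM top in 0.5% DMSO. HMGCS2 mRNA measured by TaqMan qRT-PCR, normalised to ACTB, GAPDH, POLR2A; bidirectional fit versus DMSO.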

Read-out in a further assay: HGF (gene 3082)
As to the kind of experiment: LTEA_HepaRG_HGF: Life Technologies and Expression Analysis (LTEA) Assay for Hepatocyte Growth Facto (HGF) using HepaRG (AID 2283505). The method in brief:
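Differentiated HepaRG cells in serum-free induction medium exposed 48 h in duplicate, 8 half-log concentrations from 100 uM in 0.5% DMSO. HGF mRNA by qRT-PCR, normalised to ACTB, GAPDH, POLR2A; bidirectional fitting.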

Read-out in assay [16]: Intercellular Adhesion Molecule 1 (ICAM1), ICAM1 (gene 3383)
As to the kind of experiment: LTEA_HepaRG_ICAM1: Life Technologies and Expression Analysis (LTEA) Assay for Intercellular Adhesion Molecule 1 (ICAM1) using HepaRG (AID 2283507). The method in brief:
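Differentiated human HepaRG cells in serum-free induction medium exposed 48 h in duplicate to 8 half-log concentrations (top 100 uM, 0.5% DMSO). ICAM1 mRNA quantified by TaqMan qRT-PCR, normalized to ACTB, GAPDH and POLR2A; bidirectional fitting versus DMSO.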

Read-out in assay [17]: Heat shock 70 kDa protein 1 (HSPA1A), gene 3303
Kind of assay: LTEA_HepaRG_HSPA1A: Life Technologies and Expression Analysis (LTEA) Assay for Heat shock 70 kDa protein 1 (HSPA1A) using HepaRG (AID 2283502). The method, boiled down:
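HepaRG, 48 h exposure, 8-pt half-log CRC from 100 uM in 0.5% DMSO, duplicates. Readout: TaqMan qRT-PCR of HSPA1A mRNA, housekeeping-normalized (ACTB/GAPDH/POLR2A). Bidirectional fit vs 0.5% DMSO baseline.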

Read-out in assay [18]: Insulin Like Growth Factor 1 (IGF1), IGF1 (gene 3479)
Kind of assay: LTEA_HepaRG_IGF1: Life Technologies and Expression Analysis (LTEA) Assay for Insulin Like Growth Factor 1 (IGF1) using HepaRG (AID 2283506). The method in brief:
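qRT-PCR readout of IGF1 mRNA, normalized to three housekeeping genes, after 48 h chemical exposure of HepaRG cells. Concentrations: 8-point half-log series, top 100 uM, 0.5% DMSO vehicle. Gain or loss fitted against DMSO baseline.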

The structures appear in SMILES notation. Activity calls are given as the source filed them. The calls were made as follows: active = hit-call score of the fitted dose curve at least 0.9, where 1 is the maximum; inactive = score below 0.9.

Hypoxia-inducible factor 1-alpha (Homo sapiens), sequence (Q16665 whole entry, looked up): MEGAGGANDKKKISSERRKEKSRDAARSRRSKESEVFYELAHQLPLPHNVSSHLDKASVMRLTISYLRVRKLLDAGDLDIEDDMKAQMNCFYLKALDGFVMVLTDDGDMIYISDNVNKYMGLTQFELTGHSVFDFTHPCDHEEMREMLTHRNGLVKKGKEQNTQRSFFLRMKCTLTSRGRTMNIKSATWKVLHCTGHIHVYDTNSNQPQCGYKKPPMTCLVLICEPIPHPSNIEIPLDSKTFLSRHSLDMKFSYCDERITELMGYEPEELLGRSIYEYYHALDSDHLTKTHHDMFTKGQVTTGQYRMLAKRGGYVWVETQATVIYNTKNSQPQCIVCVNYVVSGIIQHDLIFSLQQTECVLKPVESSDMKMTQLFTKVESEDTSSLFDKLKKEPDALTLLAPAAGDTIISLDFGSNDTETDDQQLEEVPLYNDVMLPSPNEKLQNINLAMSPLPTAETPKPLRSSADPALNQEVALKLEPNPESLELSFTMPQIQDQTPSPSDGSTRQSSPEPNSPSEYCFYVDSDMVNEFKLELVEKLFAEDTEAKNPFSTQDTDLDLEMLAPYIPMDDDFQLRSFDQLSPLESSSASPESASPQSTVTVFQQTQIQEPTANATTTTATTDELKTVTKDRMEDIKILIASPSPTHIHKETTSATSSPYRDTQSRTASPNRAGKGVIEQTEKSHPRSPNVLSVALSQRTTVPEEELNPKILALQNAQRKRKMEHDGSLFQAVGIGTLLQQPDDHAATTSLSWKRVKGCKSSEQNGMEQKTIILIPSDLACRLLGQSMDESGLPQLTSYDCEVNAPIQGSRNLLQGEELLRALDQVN
Cytochrome P450 3A7 (Homo sapiens), sequence (P24462 whole entry, looked up): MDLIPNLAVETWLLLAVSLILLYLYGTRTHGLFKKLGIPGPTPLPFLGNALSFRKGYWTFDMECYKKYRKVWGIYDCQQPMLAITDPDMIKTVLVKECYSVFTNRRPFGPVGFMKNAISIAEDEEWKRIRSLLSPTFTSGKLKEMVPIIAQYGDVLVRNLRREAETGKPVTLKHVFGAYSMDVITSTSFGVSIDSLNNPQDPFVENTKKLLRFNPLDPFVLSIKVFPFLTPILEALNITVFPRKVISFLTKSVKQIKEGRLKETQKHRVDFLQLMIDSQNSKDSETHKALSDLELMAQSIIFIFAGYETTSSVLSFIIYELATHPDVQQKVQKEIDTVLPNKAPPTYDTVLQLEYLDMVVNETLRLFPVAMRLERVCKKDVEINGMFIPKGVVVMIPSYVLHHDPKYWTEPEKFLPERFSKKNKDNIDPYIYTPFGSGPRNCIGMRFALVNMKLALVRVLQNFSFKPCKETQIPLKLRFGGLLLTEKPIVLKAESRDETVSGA

As a reminder, the AC50 is the midpoint of the concentration-response curve, whichever way the signal moves. `CCCCOC(=O)[C@@H](C)Oc1ccc(Oc2ccc(C#N)cc2F)cc1`: the molecule was called inactive (in assay [1]; in assay [2]; in assay [3]; in assay [4]; in assay [5]; with CYP3A5 (gene 1577)). The molecule was called inactive in [6], in [8], in [9], in [10], in assay [11] and in assay [12]. Besides, the outcome (in assay [13]; in [14]; with HGF (gene 3082); in assay [16]) was inactive. Besides, the AC50 is 18.7 µM (active) in [7] and 25.8 µM (active) in assay [15].
For the molecule `CCCCN(CC)c1c([N+](=O)[O-])cc(C(F)(F)F)cc1[N+](=O)[O-]`, the call (in assay [1]; in [2]; in assay [3]; in assay [4]; in assay [5]; in the assay with CYP3A5 (gene 1577)) was inactive. For the same molecule, the molecule was called inactive in assay [6], in assay [7], in assay [8], in [9], in [10] and in [11]. The outcome (in assay [13]; in assay [17]; in assay [14]; in assay [15]; with HGF (gene 3082); in [18]) was inactive. For the same molecule, the outcome in [16] was inactive.
For the molecule `O=c1ccc(=O)[nH][nH]1`, the call (in assay [1]; in [2]; in [3]; in [4]; with CYP3A5 (gene 1577); in assay [6]) was inactive. Moreover, the molecule was classed as inactive in assay [7], in assay [8], in assay [9], in [10], in [11] and in assay [12]. Also, the call (in [13]; in assay [14]; in [15]; with HGF (gene 3082); in [18]; in assay [16]) was inactive.
Turning to `CSc1nnc(C(C)(C)C)c(=O)n1N`, the molecule was classed as inactive (in [1]; in assay [2]; in assay [3]; in [4]; in assay [5]; with CYP3A5 (gene 1577)). Moreover, the result in assay [6], in assay [7], in assay [8], in assay [9], in assay [10] and in assay [11] was inactive. The molecule was called inactive (in [13]; in assay [14]; in [15]; with HGF (gene 3082); in assay [16]).
